# In PubChem BioAssay (NCATS):
# Unmarked numbers belong to inactive results. Records with an inconclusive call do not appear. A call without a number means that no potency is given here. Activity calls are given as the source filed them. Unless noted, calls come from the whole dose curve.
# What was measured:
# [1] = Primary qHTS for inhibitors of SARS-S pseudo-typed particle cell entry (AID 1479145); conditions: outcome: dose series up to 57.1 µM unless noted; note: nearly all actives have a fitted effect of over 45% in size; for activity change, negative = inhibition: series mostly up to about 57 µM
# [2] = Primary qHTS for Huh7 cytotoxicity: counterscreen for inhibitors of MERS-S pseudotyped particle cell entry (AID 1479147); conditions: outcome: dose series up to 57.1 µM unless noted
# [3] = Validation qHTS assay for inhibitors of Activation Induced Cytidine Deaminase (AID): UDG Counterscreen signal (AID 1347427; active = well fitted curve in the direction sought with a large enough effect; an effect the other way counts as inactive or inconclusive)
# How it was run: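 Counterscreen read of UDG activity (2 U/mL, 4/3x) in the FRET deamination format with AID (1 uM, 4/3x), DJC20/DJC23 substrates (250 nM, 4x), 4 h at room temperature. NaOH stop, fluorescence at 560 ex/665 em.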
# [4] = target: Single-stranded DNA cytosine deaminase (Homo sapiens) (UniProt Q9GZX7); experiment: Validation qHTS assay for inhibitors of Activation Induced Cytidine Deaminase (AID): AID signal (AID 1347429; active = well fitted curve in the direction sought with a large enough effect; an effect the other way counts as inactive or inconclusive)
# Single-stranded DNA cytosine deaminase (Homo sapiens), sequence (Q9GZX7 whole entry, looked up): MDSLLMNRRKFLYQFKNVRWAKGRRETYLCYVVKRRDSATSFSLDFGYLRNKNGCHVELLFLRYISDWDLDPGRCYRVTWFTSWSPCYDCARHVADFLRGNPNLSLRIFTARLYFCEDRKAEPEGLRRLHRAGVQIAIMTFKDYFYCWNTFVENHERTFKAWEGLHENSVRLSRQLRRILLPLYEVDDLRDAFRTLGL
# How it was run: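 In this coupled qHTS, AID deaminates a FRET-labelled ssDNA substrate in the presence of UDG over 4 hr at room temperature. Compounds span up to 114 uM final.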
smiles,measurement,setting,value
CCCCNCC(O)c1ccc(O)cc1 (centres undefined),outcome,[1],inactive
same,outcome,[2],inactive
CCN(CCCl)Cc1ccccc1Br,Potency,[3],inactive
same,Potency,[4],inactive
O=C/C=C/c1ccccc1,outcome,[1],inactive
same,outcome,[2],inactive
C[Se]C[C@H](N)C(=O)O,Potency,[3],inactive
same,Potency,[4],inactive
NC(Cc1ccc(N(CCCl)CCCl)cc1)C(=O)O (centres undefined),Potency,[3],inactive
same,Potency,[4],inactive
COc1ccc2c(c1)[C@@]13CCCC[C@H]1[C@@H](C2)NCC3,Potency,[3],inactive
same,Potency,[4],inactive
NCC(O)c1cccc(O)c1 (centres undefined),outcome,[1],inactive
same,outcome,[2],inactive
COc1cc(CC(C)N)c(OC)cc1I (centres undefined),Potency,[3],inactive
same,Potency,[4],inactive
CCCC(=O)OC(C(Cl)(Cl)Cl)P(=O)(OC)OC (centres undefined),outcome,[2],inactive
O=C(NCNC(=O)NC1C(=O)NC(=O)N1CO)NC1C(=O)NC(=O)N1CO (centres undefined),outcome,[1],inactive
same,outcome,[2],inactive
CC(C)CCC(=O)O[C@H]1CC[C@H]2[C@@H]3CCC4=CC(=O)CC[C@]4(C)[C@H]3CC[C@]12C,outcome,[1],inactive
same,outcome,[2],inactive
C=CC[C@]1(O)CC[C@H]2[C@@H]3CCC4=CCCC[C@@H]4[C@H]3CC[C@@]21C,outcome,[1],inactive [at 114 µM]
same,outcome,[2],inactive [at 114 µM]
CC(=O)O[C@H]1CC[C@H]2[C@@H]3CCC4=CC(=O)CCC4=C3C=C[C@]12C,outcome,[1],inactive
same,outcome,[2],inactive
O=[N+]([O-])c1ccccc1,outcome,[1],inactive
same,outcome,[2],inactive
C[C@]12CC[C@H]3[C@@H](CCC4=C(O)C(=O)CC[C@@H]43)[C@@H]1CC[C@@H]2OC(=O)CCC1CCCC1,outcome,[2],inactive
Cc1ccccc1-n1c(CF)nc2ccc(N)cc2c1=O,outcome,[2],inactive
COc1cc2c(cc1OC)[C@@]13CCN4CC5=CCO[C@H]6CC(=O)N2[C@H]1[C@H]6[C@H]5C[C@H]43,outcome,[1],inactive
same,outcome,[2],inactive
CC(N)Cc1ccc(O)cc1 (centres undefined),outcome,[1],inactive
same,outcome,[2],inactive
CCCCCCC(=O)O[C@H]1CC[C@H]2[C@@H]3CC[C@H]4CC(=O)C=C(C)[C@]4(C)[C@H]3CC[C@]12C,outcome,[2],inactive
O=[N+]([O-])c1cc(I)c(O)c(I)c1,outcome,[1],inactive
same,outcome,[2],inactive
c1ccc2sc(SNC3CCCCC3)nc2c1,outcome,[1],inactive
same,outcome,[2],inactive
FC(F)OC(F)(F)C(F)Cl (centres undefined),outcome,[2],inactive
CCNCC(O)c1cccc(O)c1 (centres undefined),outcome,[2],inactive
C[C@@H](CO)NC(=O)[C@@H]1C=C2c3cccc4[nH]cc(c34)C[C@H]2N(C)C1,outcome,[1],inactive
same,outcome,[2],inactive
ClC1C(Cl)C(Cl)C(Cl)C(Cl)C1Cl (centres undefined),outcome,[2],inactive
O=P(O)(O)C(Cl)(Cl)P(=O)(O)O,"activity change, negative = inhibition",[1],-10.6% [at 5.34 µM]
same,outcome,[2],inactive [at 5.34 µM]
CC1CCC(C(C)C)C(OC(=O)c2ccccc2N)C1 (centres undefined),outcome,[1],inactive
same,outcome,[2],inactive
CCOc1ccc2c3c1O[C@H]1[C@@H](O)C=C[C@H]4[C@@H](C2)N(C)CC[C@@]341,outcome,[2],inactive
Oc1ccc2c3c1O[C@H]1[C@@H](O)CC[C@@]4(O)[C@@H](C2)N(CC2CCC2)CC[C@]314,outcome,[2],inactive
Cn1sc(Cl)cc1=O,outcome,[1],inactive
same,outcome,[2],inactive
CCC1C(C)=NN=C(c2ccc(OC)c(OC)c2)c2cc(OC)c(OC)cc21 (centres undefined),outcome,[1],inactive
same,outcome,[2],inactive
C[C@@H]([C@H](O)c1ccccc1)N(C)C,outcome,[1],inactive
same,outcome,[2],inactive
C/C(=C\c1csc(C)n1)[C@@H]1C[C@@H]2O[C@]2(C)CCC[C@H](C)[C@H](O)[C@@H](C)C(=O)C(C)(C)[C@@H](O)CC(=O)O1,outcome,[1],inactive
same,outcome,[2],inactive
CCC1(CC)C(=O)NC(=O)N(C)C1=O,outcome,[2],inactive
CCNC1(c2cccs2)CCCCC1=O (centres undefined),outcome,[1],inactive
same,outcome,[2],inactive
CCCCC[C@@H](O)C1C(=O)OC(C)[C@H](O)/C=C/C=C/C=C/C=C/C=C(\C)C(O)C(O)C(O)C[C@H](O)C[C@H](O)C[C@H](O)C[C@H](O)C[C@@H]1O (some centres undefined),outcome,[1],inactive
same,outcome,[2],inactive
CCC1(C)CC(=O)NC(=O)C1,outcome,[1],inactive [at 114 µM]
same,outcome,[2],inactive [at 114 µM]
CCC(=O)O[C@@](Cc1ccccc1)(c1ccccc1)[C@@H](C)CN(C)C,outcome,[2],inactive
C[C@]12CCC(=O)C=C1C=C[C@@H]1[C@@H]2CC[C@@]2(C)[C@H]1CC[C@@]2(O)CCC(=O)O,outcome,[2],inactive
CC(C)(O)[C@@H]1[C@H]2OC(=O)[C@@H]1[C@]1(O)C[C@H]3O[C@]34C(=O)O[C@H]2[C@]14C,outcome,[1],inactive
same,outcome,[2],inactive
O=S(=O)(O)c1cc(O)ccc1O,outcome,[1],inactive
same,outcome,[2],inactive
CC[N+](C)(CC)CCOC(=O)C(O)(c1ccccc1)c1ccccc1,outcome,[1],inactive
same,outcome,[2],inactive
CC[C@H]1CN2CC[C@H]1C[C@@H]2[C@@H](O)c1ccnc2ccc(OC)cc12,outcome,[2],inactive
C[N+]1(C)CCCCC1COC(=O)C(O)(c1ccccc1)c1ccccc1 (centres undefined),outcome,[1],inactive
same,outcome,[2],inactive
CCOC(=O)c1ccccc1C(=O)OCC,outcome,[1],inactive
same,outcome,[2],inactive
C[C@]12CC[C@H](OS(=O)(=O)O)CC1=CC[C@@H]1[C@@H]2CC[C@]2(C)C(=O)CC[C@@H]12,outcome,[2],inactive
CCN(CC)C(=O)N[C@H]1C[C@@H]2c3cccc4[nH]cc(c34)C[C@H]2N(C)C1,outcome,[2],inactive
